The values below come from PubChem BioAssay (EPA / NIEHS).

Inconclusive results are not listed. Calls of active or inactive are those of the source. Rule for the calls: active = hit-call score of the fitted dose curve at least 0.9, where 1 is the maximum; inconclusive = response in the unintended direction; inactive = score below 0.9.

A short description of the assay: Tanguay_ZF_120hpf_TR_legacy: (Legacy) Oregon State University Tanguay Lab 120 Hour Post-fertilization zebrafish Assay for Touch Response (AID 2283667). The method, boiled down: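 Binary touch-response call at 120 hpf, analysed as gain of signal versus DMSO baseline. Wild-type 5D larvae, static exposure at 28C, 0.64% DMSO final; 5uM trimethyltin chloride as positive control.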
Consider `CCOC(=O)c1ccc(C2CCC(NC[C@H](O)COc3ccc(O)c(NS(C)(=O)=O)c3)CC2)cc1` (some centres undefined), for which the outcome was inactive.

Consider `NC(=O)NO`, for which the compound was classed as inactive.

Consider `Cc1ccc(O)cc1`, for which the result was inactive.

On to `Cn1c(=O)c2c(ncn2C)n(C)c1=O`, for which the call was inactive.

Turning to `O=C(CCCCCCCCc1cccnc1)N1CCC(C=C(c2ccccc2)c2ccccc2)CC1`, the call was inactive.

Regarding `Cc1[nH]cnc1C[C@H]1CCc2c(C)c3ccccc3n2C1=O`, the compound was classed as inactive.

For `CCCCCCCCCCCCCCCO`, the compound was classed as inactive.

`CCOC(=O)COc1ccc2c(c1)CC(NCC(O)c1cccc(Cl)c1)CC2` (centres undefined): the call was inactive.

On to `CC(=O)OCCC(C)C`, for which the call was inactive.

As for `CCCCCCc1ccc(O)cc1O`, the compound was called inactive.

With `CNCc1ccc(NC(=O)c2c[nH]c3c2C(=O)CCC3)cc1`, the result was inactive.

As to `CC(C)CC(C)(O)C#CC(C)(O)CC(C)C` (centres undefined), the call was inactive.

For `O=C(OC[C@H]1O[C@@H](OC(=O)c2cc(O)c(O)c(OC(=O)c3cc(O)c(O)c(O)c3)c2)[C@H](OC(=O)c2cc(O)c(O)c(OC(=O)c3cc(O)c(O)c(O)c3)c2)[C@@H](OC(=O)c2cc(O)c(O)c(OC(=O)c3cc(O)c(O)c(O)c3)c2)[C@@H]1OC(=O)c1cc(O)c(O)c(OC(=O)c2cc(O)c(O)c(O)c2)c1)c1cc(O)c(O)c(OC(=O)c2cc(O)c(O)c(O)c2)c1`, the compound was called inactive.

`Cn1cnc([N+](=O)[O-])c1Sc1ncnc2nc[nH]c12`: the compound was called inactive.

`CCCN(C1CCN(C(=O)C2CCNCC2)CC1)[C@@H]1CCc2ccc(OC)cc2C1`: the outcome was inactive.

On to `C[C@](N)(Cc1ccc(O)c(O)c1)C(=O)O`, for which the result was inactive.

For the compound `CC(C)=CCC/C(C)=C\CO`, the call was inactive.

For the compound `CCCCC(CC)COC(=O)c1ccc(C(=O)OCC(CC)CCCC)cc1` (centres undefined), the compound was classed as inactive.

With `CN(C)c1ccc(N=NS(=O)(=O)O)cc1`, the result was inactive.

As for `CCN(C(=O)c1cc(C)cc(OC[C@H](C)Nc2ccncc2)c1)C(C)C`, the compound was classed as inactive.

Take `CCCCC(CC)COC(=O)CCCCCCCCC(=O)OCC(CC)CCCC` (centres undefined): the outcome was inactive.

As to `O=c1n(CC2CO2)c(=O)n(CC2CO2)c(=O)n1CC1CO1` (centres undefined), the compound was called inactive.

As to `CNS(=O)(=O)c1cc(C(=O)N2CCC(CCN3C4CCC3CC(n3c(C)nc5ccccc53)C4)(c3cccc(F)c3)CC2)c(Cl)cc1F` (centres undefined), the compound was called inactive.

Take `CC(C)(O)c1coc(S(=O)(=O)NC(=O)Nc2c3c(cc4c2CCC4)CCC3)c1`: the compound was called inactive.

Take `COC(=O)c1ccccc1O`: the compound was classed as inactive.

Consider `CCCCCCCCO`, for which the result was inactive.

Take `O=C1OC(=O)C2C3C=CC(C3)C12` (centres undefined): the compound was classed as inactive.

In the case of `CC[C@H]1CC[C@H](NCc2cc3c(cc2OC)[C@H]2C[C@H]2C(=O)N3C)[C@H](c2ccccc2)N1`, the compound was classed as inactive.

Regarding `CC/C(=C\C(=N/O)C(N)=O)C(C)[N+](=O)[O-]` (centres undefined), the compound was classed as inactive.
